Consider 7 compounds from PubChem BioAssay (NCATS).

Unmarked numbers belong to inactive results. Results filed as inconclusive are left out. The source made the active and inactive calls. Unless noted, the call rests on the fitted dose curve; in most records, active means well fitted curve in the direction sought with a large enough effect; inconclusive means small, poorly fitted or top-dose-only effect, or another doubt; inactive means no such curve, though single readings can be large; an effect the other way counts as inactive or inconclusive.

Test [1] has as its target Lysosomal acid glucosylceramidase (Homo sapiens) (UniProt P04062). Description: Glucocerebrosidase-p2 (AID 348; in the data active means potency below about 10 µM; further: potency means the concentration at half of the fitted maximal effect). The conditions noted are these: purified GBA, blue fluorogenic substrate, 40 min. In outline: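 Compounds titrated from 0.6 nM upwards against 0.2 nM enzyme in pH 5.9 citric acid/KH2PO4, taurocholate, tween-20; blue fluorogenic substrate 80 uM, 40 min room temperature, stopped and read Ex 365/Em 440 for AC50.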

The target in test [2] is Cytochrome P450 1A2 (Homo sapiens) (UniProt P05177). Description: p450-cyp1a2 (AID 410; calls by dose curve; further: potency means the concentration at half of the fitted maximal effect). An outline of the steps:
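Luminescent readout of luciferin formed from Luciferin-ME by human CYP1A2; data normalized against complete inhibition by 57 uM furafylline. Enzyme 20nM, substrate 100uM at Km, 100mM KPO4 buffer, 60 min reaction at room temperature.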

Test [3] can be described thus: NFAT Signaling Pathway (AID 444; active means well fitted curve in either direction with a large enough effect, not every such curve was filed as active;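 further: carbachol stimulus at about its EC50 of 1 µM final; on the % scale 0 is the no-effect control and ±100 the full control effect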). The conditions noted are these: Jurkat NFAT-bla M1, carbachol, beta-lactamase ratio, 5 h; at 7.69 µM (top of the series) unless noted. In outline: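 Jurkat cells with NFAT-driven β-lactamase reporter and co-expressed M1 receptor, stimulated with carbachol (final 1 uM, ~EC50), compound titration, 5 h at 37 °C. CCF4 loaded 1 h at RT; 460/530 nm ratio gave %activity and AC50.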

A short description of test [4]: Stat Signaling Pathway (AID 446; active means well fitted curve in either direction with a large enough effect, not every such curve was filed as active;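 further: ME-180 cervical cancer cells given 40 pM IL-6 alongside compound; SIE-controlled beta-lactamase reporter measured as 460/530 nm FRET emission ratio; on the % scale 0 is the no-effect control and ±100 the full control effect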). An outline of the steps: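 Reporter line: ME-180 cervical carcinoma, SIE-beta-lactamase. Treatment: compound with 40 pM IL-6, 5 hrs, 37 C, in low-serum OPTI-MEM with 10 mM HEPES pH 7.3. Detection: 460/530 nm fluorescence.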
Test [5] has as its target Glucocorticoid receptor (Homo sapiens) (UniProt P04150). Description: GR-EFC Redistribution (AID 451; calls by dose curve; further: potency means the concentration at half of the fitted maximal effect). The conditions noted are these: CHO-K1 GR-EFC translocation, beta-gal luminescence, 2 h. In outline: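 CHO-K1 cells expressing nuclear EA and GR-ED fragments of b-gal; compounds titrated up to 46 uM final, 2 h at 37 C. GR nuclear translocation read as complemented b-gal luminescence after 1 h RT detection.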

Test [6] addresses Mitogen-activated protein kinase 10 (Mus musculus) (UniProt Q61831). Description: JNK3 AlphaScreen Assay (AID 530; active means well fitted curve in either direction with a large enough effect, not every such curve was filed as active;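 further: kinase came from lysate of stimulated human HepG2 cells; signal reports phosphorylation of biotinylated GST-cJun 1-79 at Ser73 with 10 µM ATP; on the % scale 0 is the no-effect control and ±100 the full control effect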). In outline: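 Pre-activated (IL-1β/TNFα) JNK3 in HepG2 lysates phosphorylates biotin-GST-cJun(1-79), 10 uM ATP; anti-phospho-cJun(Ser73) AlphaScreen read at room temperature, pH 7.6 Tris buffer. Compounds pre-incubated 15 min as titrations.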
Test [7] concerns the target Cytochrome P450 3A4 (Homo sapiens) (UniProt P08684). Description: qHTS Assay for Inhibitors and Substrates of Cytochrome P450 3A4 (AID 884). Further: potency means the concentration at half of the fitted maximal effect; nearly all actives have a fitted effect of over 50% in size. In outline: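 20 nM human CYP3A4 with 25 uM Luciferin-PPXE (at KM) in 200 mM KPO4, preincubated 10 min with compound; NADPH regeneration started a 60 min RT reaction. Luciferin detected by luminescence, normalized to 57 uM ketoconazole as full inhibition.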

For test [8] the target is unchanged. Description: qHTS Assay for Activators of Cytochrome P450 3A4 (AID 885). Further: nearly all actives have a fitted effect of over 65% in size. An outline of the steps: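 Signal was normalized against complete inhibition by 57 uM ketoconazole. The reaction used 20nM CYP3A4 with 25uM Luciferin-PPXE, 10-min compound preincubation and a 60-min NADPH-supported step at RT.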
Test [9] addresses Dual specificity protein kinase CLK4 (Homo sapiens) (UniProt Q9HAZ1). Description: qHTS Assay for Inhibitors of CDC-like Kinase 4 (Kinase-Glo Assay) (AID 1770). Further: nearly all actives have a fitted effect of over 65% in size. Further: potency means the concentration at half of the fitted maximal effect. An outline of the steps: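 25 nM Clk4 with 100 uM RS repeat peptide and 1 uM ATP (final) in Tris pH7.5, 10 mM MgCl2, 4.5 h at room temperature. Remaining ATP measured by Kinase-Glo luciferase luminescence.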
The target of test [10] is Ubiquitin carboxyl-terminal hydrolase 1 (Homo sapiens) (UniProt O94782). Description: Inhibitors of USP1/UAF1: Pilot qHTS (AID 504865).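 Further: rhodamine fluorescence freed from ubiquitin-rhodamine substrate followed over time; top concentration of the series differs between compounds; on the % scale 0 is the no-effect control and ±100 the full control effect; nearly all actives have a fitted effect of over 35% in size.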 An outline of the steps: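 USP1/UAF1 complex at 1 nM preincubated 15 min at room temperature with compound, then Ub-Rho substrate added at 150 nM final. Fluorescence (480/540 nm) read kinetically in 50 mM HEPES pH 7.8, 0.5 mM EDTA, 1 mM TCEP, 0.1 mg/ml BSA, 0.01% Tween-20.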

The target of test [11] is Glucocorticoid receptor (Homo sapiens) (UniProt P04150). Description: GR-GFP Redistribution (AID 450;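 active means compounds whose dose series gives a full or clear partial fitted curve of increased nuclear translocation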; further: potency means the concentration at half of the fitted maximal effect). The conditions noted are these: U2OS GR-GFP nuclear translocation, laser cytometry, 2 h.
Test [12] addresses Cytochrome P450 2C9 (Homo sapiens) (UniProt P11712). Description: qHTS Assay for Inhibitors and Substrates of Cytochrome P450 2C9 (AID 883). Further: potency means the concentration at half of the fitted maximal effect; nearly all actives have a fitted effect of over 60% in size. An outline of the steps: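 Signal: luciferase luminescence reporting luciferin produced by CYP2C9. Conditions: 10nM enzyme, Luciferin-H 100uM at KM, 25mM KPO4, 37C, 60 min NADPH-driven reaction. Reference: 57uM sulphaphenazole as 100% inhibition.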

A short description of test [13]: qHTS Assay for Identification of Small Molecule Agonists for Hypoxia Response Element Signaling Pathway (AID 914; active means well fitted activation curve with a large enough effect in the signal ratio, with a control signal flat, not every such curve was filed as active; the % refers to the signal ratio; further: potency means the concentration at half of the fitted maximal effect; on activation: % of control where 0% means no effect). The conditions noted are these: ME-180 HRE-bla reporter, beta-lactamase ratio, CoCl2, 17 h; activation: active compounds read high. An outline of the steps: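 AC50 values come from titration-series %Activity, taken as the 460/530nm ratio of CCF4 fluorescence (excitation 405nm). CellSensor HRE-bla ME-180 cells were treated 17 hours at 37 C with compound plus an EC50 level of CoCl2.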

Test [14] deals with Dual specificity protein kinase CLK4 (Homo sapiens) (UniProt Q9HAZ1). Description: qHTS Assay for Inhibitors of CDC-like Kinase 4 (ADP-FP Assay) (AID 1795).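 Further: recombinant human CLK4 phosphorylating RS repeat peptide at 1 µM ATP; on the % scale 0 is the no-effect control and ±100 the full control effect; nearly all actives have a fitted effect of over 60% in size.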 An outline of the steps:
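Recombinant Clk4 (6.25 nM) phosphorylated 100 uM RS repeat peptide with 1 uM ATP in 25 mM Tris pH 7.5, 10 mM MgCl2, 0.5 mM EGTA, 2.5 mM DTT, 0.01% Triton X-100 for 1 h. ADP was detected by Transcreener ADP2 competitive fluorescence polarization after 30 min at room temperature.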

Test [15] has as its target 3',5'-cyclic-AMP phosphodiesterase 4B (Homo sapiens) (UniProt Q07343). Description: qHTS Assay for Inhibitors of PDE-IV (AID 607; active means well fitted activation curve with a large enough effect in the main read-out, with a control signal flat, not every such curve was filed as active; further: % of control where 0% means no effect). In outline:
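Cell-based read-out of cAMP via a modified cyclic nucleotide-gated channel and membrane potential dye (535/590 nm) in HEK293 cells expressing PDE4 endogenously. Compounds tested up to 22.9 uM final; 100 uM RO 20-1724 reference.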

A short description of test [16]: AP1 Signaling Pathway (AID 357; active means well fitted curve in either direction with a large enough effect, not every such curve was filed as active;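 further: ME-180 reporter cells stimulated with EGF at its EC50 level; on the % scale 0 is the no-effect control and ±100 the full control effect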). The conditions noted are these: ME-180 (cervical carcinoma) AP-1-bla reporter, EGF-induced, beta-lactamase ratio, 5 h; at 7.69 µM (top of the series) unless noted. An outline of the steps:
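In this screen, ME-180 cells in Opti-MEM with 0.5% dialyzed FBS received EC50 EGF and compound titrations for 5 h. AP-1 reporter beta-lactamase was detected via CCF4 ratio, giving AC50 for positive and negative modulators.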

The target of test [17] is Cytochrome P450 2C19 (Homo sapiens) (UniProt P33261). Description: qHTS Assay for Inhibitors and Substrates of Cytochrome P450 2C19 (AID 899). Further: potency means the concentration at half of the fitted maximal effect; nearly all actives have a fitted effect of over 60% in size. In outline:
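Signal comes from luciferase acting on luciferin released by CYP2C19-mediated hydroxylation of Luciferin-H EGE, 10uM (KM). Assay mix: 5nM enzyme, 50mM KPO4; 60 min at 37C with NADPH regeneration. Data normalized against 57uM ketoconazole.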

Test [18] deals with Dual specificity protein kinase CLK4 (Homo sapiens) (UniProt Q9HAZ1). Description: qHTS Assay for Inhibitors of CDC-like Kinase 4 (ADP-Glo Assay) (AID 1771). Further: potency means the concentration at half of the fitted maximal effect; nearly all actives have a fitted effect of over 70% in size. In outline:
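Luminescence from ADP-Glo reports ADP produced by 25 nM Clk4 acting on 100 uM RS repeat peptide with 1 uM ATP over 1 hr at room temperature; residual ATP is depleted before ADP is converted to ATP for detection.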

The target of test [19] is Cytochrome P450 2D6 (Homo sapiens) (UniProt P10635). Description: qHTS Assay for Inhibitors and Substrates of Cytochrome P450 2D6 (AID 891). Further: potency means the concentration at half of the fitted maximal effect; nearly all actives have a fitted effect of over 60% in size. In outline:
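Human CYP2D6 (5 nM) with 30 uM Luciferin-ME EGE (at Km) in 100 mM KPO4, compound preincubated 10 min, then NADPH regeneration system for 60 min at room temperature. Luciferin read by luminescence; normalized to 1.43 uM quinidine.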

Dual specificity protein kinase CLK4 (Homo sapiens), sequence (Q9HAZ1 whole entry, looked up): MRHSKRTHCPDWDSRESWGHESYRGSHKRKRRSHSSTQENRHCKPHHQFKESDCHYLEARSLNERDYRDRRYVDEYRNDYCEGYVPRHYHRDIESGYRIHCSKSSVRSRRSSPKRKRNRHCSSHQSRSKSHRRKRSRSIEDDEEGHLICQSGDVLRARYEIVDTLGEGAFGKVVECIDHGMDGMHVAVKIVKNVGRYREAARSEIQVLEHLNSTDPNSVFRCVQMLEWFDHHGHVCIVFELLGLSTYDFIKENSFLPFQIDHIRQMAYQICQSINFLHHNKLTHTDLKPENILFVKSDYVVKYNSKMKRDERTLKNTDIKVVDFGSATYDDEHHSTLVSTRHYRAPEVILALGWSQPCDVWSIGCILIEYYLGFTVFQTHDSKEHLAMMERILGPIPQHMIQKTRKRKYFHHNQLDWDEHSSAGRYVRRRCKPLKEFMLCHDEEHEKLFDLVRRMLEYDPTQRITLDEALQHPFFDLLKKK
Glucocorticoid receptor (Homo sapiens), sequence (P04150 whole entry, looked up, the tested form may be a part): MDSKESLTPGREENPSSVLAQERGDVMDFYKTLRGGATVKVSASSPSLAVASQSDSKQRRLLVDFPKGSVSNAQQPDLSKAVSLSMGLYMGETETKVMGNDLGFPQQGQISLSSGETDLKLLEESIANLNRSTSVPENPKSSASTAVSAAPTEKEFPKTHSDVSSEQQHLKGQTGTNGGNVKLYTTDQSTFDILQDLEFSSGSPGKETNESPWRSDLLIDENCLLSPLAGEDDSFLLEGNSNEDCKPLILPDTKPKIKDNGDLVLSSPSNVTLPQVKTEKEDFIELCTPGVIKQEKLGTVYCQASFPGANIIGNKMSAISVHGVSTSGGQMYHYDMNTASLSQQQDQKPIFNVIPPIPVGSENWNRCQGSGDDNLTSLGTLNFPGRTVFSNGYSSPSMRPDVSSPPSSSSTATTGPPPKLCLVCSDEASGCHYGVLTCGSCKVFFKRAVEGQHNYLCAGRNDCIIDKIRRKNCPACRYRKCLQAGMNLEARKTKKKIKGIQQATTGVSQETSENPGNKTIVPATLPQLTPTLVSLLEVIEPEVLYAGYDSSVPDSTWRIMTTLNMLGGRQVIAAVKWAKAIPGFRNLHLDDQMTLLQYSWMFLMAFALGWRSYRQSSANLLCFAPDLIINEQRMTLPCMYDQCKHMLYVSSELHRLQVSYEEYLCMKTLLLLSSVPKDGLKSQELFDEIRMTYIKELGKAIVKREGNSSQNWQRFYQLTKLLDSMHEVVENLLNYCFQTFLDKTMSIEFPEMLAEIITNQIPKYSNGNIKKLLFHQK
Cytochrome P450 3A4 (Homo sapiens), sequence (P08684 whole entry, looked up): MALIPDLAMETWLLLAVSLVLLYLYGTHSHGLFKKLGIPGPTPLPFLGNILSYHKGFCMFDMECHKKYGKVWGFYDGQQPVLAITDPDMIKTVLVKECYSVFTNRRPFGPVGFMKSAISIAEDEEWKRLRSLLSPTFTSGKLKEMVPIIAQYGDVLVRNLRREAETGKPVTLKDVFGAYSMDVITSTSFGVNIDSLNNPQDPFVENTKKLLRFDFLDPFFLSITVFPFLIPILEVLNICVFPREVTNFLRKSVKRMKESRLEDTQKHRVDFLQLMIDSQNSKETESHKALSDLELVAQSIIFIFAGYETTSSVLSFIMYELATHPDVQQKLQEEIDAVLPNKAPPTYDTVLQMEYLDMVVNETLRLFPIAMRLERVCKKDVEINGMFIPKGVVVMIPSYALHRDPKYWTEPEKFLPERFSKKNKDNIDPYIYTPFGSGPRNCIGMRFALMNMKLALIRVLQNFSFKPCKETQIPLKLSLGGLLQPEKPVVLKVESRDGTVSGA
Cytochrome P450 1A2 (Homo sapiens), sequence (P05177 whole entry, looked up): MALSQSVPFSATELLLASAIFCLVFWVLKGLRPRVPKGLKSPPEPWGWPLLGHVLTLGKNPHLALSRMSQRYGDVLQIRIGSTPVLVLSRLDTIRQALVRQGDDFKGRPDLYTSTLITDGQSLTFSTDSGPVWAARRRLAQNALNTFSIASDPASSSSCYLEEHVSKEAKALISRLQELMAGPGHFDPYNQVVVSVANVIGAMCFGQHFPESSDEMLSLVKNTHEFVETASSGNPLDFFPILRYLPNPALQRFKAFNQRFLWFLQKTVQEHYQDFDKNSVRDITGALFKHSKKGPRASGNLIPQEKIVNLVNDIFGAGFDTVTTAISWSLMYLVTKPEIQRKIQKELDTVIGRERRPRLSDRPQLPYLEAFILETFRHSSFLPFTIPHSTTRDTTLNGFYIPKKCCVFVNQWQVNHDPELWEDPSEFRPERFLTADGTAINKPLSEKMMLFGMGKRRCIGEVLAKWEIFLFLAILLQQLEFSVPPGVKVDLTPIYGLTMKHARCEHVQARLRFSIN
3',5'-cyclic-AMP phosphodiesterase 4B (Homo sapiens), sequence (Q07343 whole entry, looked up): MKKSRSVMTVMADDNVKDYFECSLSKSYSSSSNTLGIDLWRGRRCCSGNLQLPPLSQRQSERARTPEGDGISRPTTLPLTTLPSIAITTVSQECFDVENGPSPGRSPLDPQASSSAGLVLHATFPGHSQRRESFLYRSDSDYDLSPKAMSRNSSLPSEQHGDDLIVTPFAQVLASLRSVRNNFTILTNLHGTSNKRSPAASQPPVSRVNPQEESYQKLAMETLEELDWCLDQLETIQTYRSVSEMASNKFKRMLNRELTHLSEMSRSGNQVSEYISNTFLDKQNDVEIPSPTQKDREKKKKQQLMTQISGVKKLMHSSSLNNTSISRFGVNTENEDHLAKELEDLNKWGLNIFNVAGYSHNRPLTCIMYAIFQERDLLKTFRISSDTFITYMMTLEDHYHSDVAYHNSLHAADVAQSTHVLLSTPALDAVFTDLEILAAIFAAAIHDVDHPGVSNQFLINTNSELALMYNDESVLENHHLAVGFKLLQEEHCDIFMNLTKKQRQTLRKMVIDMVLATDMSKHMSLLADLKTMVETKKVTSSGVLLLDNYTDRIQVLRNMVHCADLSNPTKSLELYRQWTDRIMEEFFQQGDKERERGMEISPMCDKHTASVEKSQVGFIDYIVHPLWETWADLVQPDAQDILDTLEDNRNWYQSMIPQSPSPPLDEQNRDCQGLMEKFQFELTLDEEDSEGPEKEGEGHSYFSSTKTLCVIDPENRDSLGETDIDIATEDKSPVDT
Lysosomal acid glucosylceramidase (Homo sapiens), sequence (P04062 whole entry, looked up): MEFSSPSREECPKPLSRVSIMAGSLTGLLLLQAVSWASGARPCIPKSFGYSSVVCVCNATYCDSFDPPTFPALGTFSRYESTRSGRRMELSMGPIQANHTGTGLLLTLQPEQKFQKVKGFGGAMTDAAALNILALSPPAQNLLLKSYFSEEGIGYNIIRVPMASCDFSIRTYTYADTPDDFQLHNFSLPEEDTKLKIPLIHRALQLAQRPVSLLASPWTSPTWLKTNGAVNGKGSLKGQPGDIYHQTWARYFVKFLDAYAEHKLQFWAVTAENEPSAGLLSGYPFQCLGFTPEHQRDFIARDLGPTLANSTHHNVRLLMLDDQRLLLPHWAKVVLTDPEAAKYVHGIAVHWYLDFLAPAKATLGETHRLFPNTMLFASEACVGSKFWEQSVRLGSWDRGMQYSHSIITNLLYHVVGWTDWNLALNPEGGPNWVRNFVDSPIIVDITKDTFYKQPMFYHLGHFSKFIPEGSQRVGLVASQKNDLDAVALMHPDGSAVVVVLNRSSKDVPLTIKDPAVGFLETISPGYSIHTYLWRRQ
Ubiquitin carboxyl-terminal hydrolase 1 (Homo sapiens), sequence (O94782 whole entry, looked up): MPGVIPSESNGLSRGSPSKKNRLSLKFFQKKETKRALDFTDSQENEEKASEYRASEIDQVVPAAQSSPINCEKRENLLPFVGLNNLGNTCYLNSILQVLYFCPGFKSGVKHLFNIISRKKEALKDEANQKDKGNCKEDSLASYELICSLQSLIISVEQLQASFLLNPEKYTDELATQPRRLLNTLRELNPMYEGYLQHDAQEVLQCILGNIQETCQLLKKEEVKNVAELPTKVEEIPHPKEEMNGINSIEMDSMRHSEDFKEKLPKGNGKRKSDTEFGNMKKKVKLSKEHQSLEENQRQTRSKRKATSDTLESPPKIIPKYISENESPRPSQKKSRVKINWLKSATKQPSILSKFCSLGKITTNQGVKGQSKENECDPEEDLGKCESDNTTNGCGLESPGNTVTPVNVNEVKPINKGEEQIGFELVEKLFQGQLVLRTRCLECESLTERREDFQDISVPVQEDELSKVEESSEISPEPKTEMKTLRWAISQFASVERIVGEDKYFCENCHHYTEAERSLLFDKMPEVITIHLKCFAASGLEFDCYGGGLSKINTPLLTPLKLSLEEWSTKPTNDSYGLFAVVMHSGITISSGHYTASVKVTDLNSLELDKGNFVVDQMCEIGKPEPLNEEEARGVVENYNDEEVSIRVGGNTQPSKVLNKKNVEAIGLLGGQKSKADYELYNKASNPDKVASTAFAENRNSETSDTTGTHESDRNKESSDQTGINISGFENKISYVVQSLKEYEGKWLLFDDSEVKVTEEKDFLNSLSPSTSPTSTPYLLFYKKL
Cytochrome P450 2C9 (Homo sapiens), sequence (P11712 whole entry, looked up): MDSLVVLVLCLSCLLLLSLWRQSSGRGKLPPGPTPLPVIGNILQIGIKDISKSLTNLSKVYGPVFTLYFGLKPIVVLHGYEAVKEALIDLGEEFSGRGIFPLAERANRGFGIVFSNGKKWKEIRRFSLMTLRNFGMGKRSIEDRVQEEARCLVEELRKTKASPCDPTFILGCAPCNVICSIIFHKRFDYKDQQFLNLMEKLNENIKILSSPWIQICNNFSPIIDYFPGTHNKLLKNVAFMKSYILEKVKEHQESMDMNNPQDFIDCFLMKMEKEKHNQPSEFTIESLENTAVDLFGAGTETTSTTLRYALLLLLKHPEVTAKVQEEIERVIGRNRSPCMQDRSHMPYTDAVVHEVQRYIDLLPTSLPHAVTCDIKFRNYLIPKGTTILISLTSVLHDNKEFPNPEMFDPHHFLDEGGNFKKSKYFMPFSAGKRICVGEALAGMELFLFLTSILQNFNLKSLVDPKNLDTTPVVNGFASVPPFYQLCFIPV

In the case of `CN(Cc1ccco1)c1cc(-c2ccc3c(c2)OCO3)ncn1`, the Potency in test [1] is above 11.4 µM; in [2] it was 0.501 µM (active); in test [5] it was above 46 µM; in test [7], 3.98 µM (active); in [9], 2 µM (active). Further, the activity change, negative = inhibition in test [3] was -0.867%. In addition, the compound was called inactive in [4] and in [8]. Moreover, the Potency result in test [6] and in test [10] was “inactive” throughout.
Turning to `O=c1c(-c2ccccc2)nc2cnc(N3CCOCC3)nc2n1CCc1ccccc1`, the Potency in test [2] was 12.6 µM (active); in test [11], above 9.22 µM; in [12] it was 7.94 µM (active); in test [13] it was 3.16 µM (active). Moreover, the compound was called inactive in test [8]. The Potency result in test [9], in test [14] and in [10] was “inactive” throughout.
Take `COCCn1c(=O)c(-c2cccc(C#N)c2)nc2cnc(Oc3cccc(Cl)c3)nc21`: the Potency was above 11.4 µM in [1] and above 9.22 µM in test [11]. Moreover, in test [4], the call was inactive. For the same compound, the Potency result in [15], in [9] and in test [14] was “inactive” each time.
`COc1ccccc1-c1nccc(N2CCN(C)CC2)n1`: the results for the Potency in test [1], in test [11] and in [5] were above 11.4 µM, above 46 µM and above 46 µM, respectively. In addition, the activity change, negative = inhibition in [16] is 15.6%; in test [3], -18.8%. Moreover, the compound was classed as inactive in test [4]. Besides, the Potency result in [6], in test [15], in [9], in [14] and in test [10] was “inactive” each time. Moreover, the activation in test [13] is 26.2%.
`COc1cccc(-c2ccc3ncnc(Nc4ccccc4)c3c2)c1`: the Potency in [2] was 1 µM (active); in test [11], above 46 µM; in test [5], above 46 µM; in test [17], 0.501 µM (active); in [9] it was 2 µM (active); in test [18], 2.82 µM (active). Besides, the call in test [4] and in [8] was inactive. For the same compound, the Potency entry in [10] was “inactive”.
`COc1ccc(-n2c(=O)c(-c3cccs3)nc3cnc(N4CCN(C)CC4)nc32)cc1`: the Potency was above 11.4 µM in [1], 2.51 µM (active) in [2], above 9.22 µM in test [11] and above 46 µM in test [5]. The results for the activity change, negative = inhibition in test [16] and in [3] were 8.48% and 4.91%, respectively. Also, the compound was classed as inactive in test [4] and in test [8]. In addition, the Potency result in test [15], in test [9] and in [10] was “inactive” throughout.
Take `CN(C)c1ncc2nc(CCc3ccccc3)c(=O)n(CCC#N)c2n1`: the Potency in test [1] is above 11.4 µM; in [2], 2 µM (active); in test [11], above 9.22 µM; in test [5], above 46 µM; in test [19] it was 2.51 µM (active). For the same compound, the values for the activity change, negative = inhibition in test [16] and in [3] were -11% and -3.25%, respectively. Further, the outcome in test [4] and in test [8] was inactive. The Potency result in test [9] and in test [10] was “inactive” in each case.
